Several values for one entry are separate records, joined by “and”; a condition that tells them apart may be missing. Equal entries are not always repeated. About 83,000 compounds went through this panel and 20% of them were active in at least one assay; those are over-represented in the sample as a whole.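 Interpretation: 100, growth as untreated; towards 0, rising growth inhibition; 0, no net growth; 0 to -100, cell death. Compounds scoring below 10 were considered active.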 Activity calls are given as the source filed them.
Tests used:
Assay in all cases: NCI-60 one-dose screen, 48 h (100 = growth as untreated, 0 = no growth, -100 = all killed)
T-47D breast = test system: T-47D breast
BT-549 breast = test system: BT-549 breast
MDA-MB-435 melanoma = test system: MDA-MB-435 melanoma
SW-620 colon = test system: SW-620 colon
MCF7 breast = test system: MCF7 breast
HCT-116 colon = test system: HCT-116 colon
HCC-2998 colon = test system: HCC-2998 colon
KM12 colon = test system: KM12 colon

Measured: growth

CC(C)Cc1ccc(C(C)C(=O)NCc2ccc(Cn3c(=O)sn(CCCI)c3=O)cc2)cc1 (configuration not stated)
31.7% (inactive) and -61.4% (active): MCF7 breast; 10 µM unless noted
89.9% (inactive) and -81.9% (active): BT-549 breast; 10 µM unless noted
91.5% (inactive) and -69.2% (active): HCC-2998 colon; 10 µM unless noted
99.2% (inactive) and -36.7% (active): KM12 colon; 10 µM unless noted
active: T-47D breast; 10 µM unless noted -49.3%
82% (inactive) and -72.9% (active): HCT-116 colon; 10 µM unless noted
66.5% (inactive) and -63.2% (active): SW-620 colon; 10 µM unless noted
93% (inactive) and -72.6% (active): MDA-MB-435 melanoma; 10 µM unless noted

CNC(=O)c1cc(Oc2ccc(CC(=O)Nc3cc(C(C)(C)C)nn3C)cc2)ccn1
inactive: T-47D breast; 1 µM 57.4% | T-47D breast; 10 µM 44.7% | T-47D breast; 30 µM 51.7% | BT-549 breast; 1 µM 72.6% | BT-549 breast; 10 µM 82.4% | BT-549 breast; 30 µM 81% | MDA-MB-435 melanoma; 1 µM 78.1% | MDA-MB-435 melanoma; 10 µM 61.8% | MDA-MB-435 melanoma; 30 µM 67.9% | SW-620 colon; 1 µM 106% | SW-620 colon; 10 µM 87.2% | SW-620 colon; 30 µM 97.8% | HCT-116 colon; 1 µM 65% | HCT-116 colon; 10 µM 33.9% | HCT-116 colon; 30 µM 47.4% | HCC-2998 colon; 1 µM 107% | HCC-2998 colon; 10 µM 75.3% | HCC-2998 colon; 30 µM 101% | KM12 colon; 1 µM 88.4% | KM12 colon; 10 µM 58.5% | KM12 colon; 30 µM 64.6%

CNC(=O)c1cccc(-c2ccc3c(N4CCOC[C@@H]4C)nc(N4CCOC[C@@H]4C)nc3n2)c1
18.6% (inactive) and 4% (active): HCC-2998 colon; 10 µM unless noted
active: T-47D breast; 10 µM unless noted -24.4% and -34.1% | BT-549 breast; 10 µM unless noted -7.8% and -13.9% | MDA-MB-435 melanoma; 10 µM unless noted 2.05% and -13.4% | MCF7 breast; 10 µM unless noted 5.66% and 4.27%
11.4% (inactive) and 5.84% (active): SW-620 colon; 10 µM unless noted
inactive: HCT-116 colon; 10 µM unless noted 27.7% and 15.4% | KM12 colon; 10 µM unless noted 11.7% and 13.2%

CC1(C)OB(c2ccc(Cn3cc(F)c(=O)[nH]c3=O)cc2)OC1(C)C
inactive: T-47D breast; 10 µM 102% | T-47D breast; 50 µM 49.3% | BT-549 breast; 10 µM 104% | BT-549 breast; 50 µM 40.1% | MDA-MB-435 melanoma; 10 µM 83.6% | SW-620 colon; 10 µM 95.8% | SW-620 colon; 50 µM 34.2% | MCF7 breast; 10 µM 100% | MCF7 breast; 50 µM 19.1% | HCT-116 colon; 10 µM 101% | HCT-116 colon; 50 µM 29.3% | HCC-2998 colon; 10 µM 104% | HCC-2998 colon; 50 µM 74.4% | KM12 colon; 10 µM 99% | KM12 colon; 50 µM 26.4%
active: MDA-MB-435 melanoma; 50 µM 4.27%

CC(O)(CC(=O)CC(=O)c1ccccc1)c1ccccc1 (configuration not stated)
inactive: T-47D breast; 10 µM unless noted 108% and 109% | BT-549 breast; 10 µM unless noted 93.4% and 95.8% | MDA-MB-435 melanoma; 10 µM unless noted 97.8% | SW-620 colon; 10 µM unless noted 99.9% and 107% | MCF7 breast; 10 µM unless noted 108% and 123% | HCT-116 colon; 10 µM unless noted 92.3% and 92.6% | HCC-2998 colon; 10 µM unless noted 101% and 92.8% | KM12 colon; 10 µM unless noted 103% and 104%

O=C(Nc1cccc(Cl)c1)c1cc2ccccc2cc1O
inactive: MDA-MB-435 melanoma; 10 µM unless noted 28.8% and 13.9% | SW-620 colon; 10 µM unless noted 13.1% and 13.9% | MCF7 breast; 10 µM unless noted 35.5% and 16.9% | HCC-2998 colon; 10 µM unless noted 27.4% | KM12 colon; 10 µM unless noted 15.4% and 11.8%
15.5% (inactive) and 2.04% (active): T-47D breast; 10 µM unless noted
active: BT-549 breast; 10 µM unless noted 6.65% and 0.941%
18.9% (inactive) and 6.81% (active): HCT-116 colon; 10 µM unless noted

O=[N+]([O-])c1ccc(N/N=C\c2cc(Br)ccc2O)nc1
inactive: T-47D breast; 10 µM unless noted 16% and 33% | BT-549 breast; 10 µM unless noted 25.6% | MDA-MB-435 melanoma; 10 µM unless noted 29.3% and 25.2% | SW-620 colon; 10 µM unless noted 27.3% and 34.3% | MCF7 breast; 10 µM unless noted 13.4% and 13.6% | HCT-116 colon; 10 µM unless noted 10.1% and 15.2% | HCC-2998 colon; 10 µM unless noted 23.2% and 23% | KM12 colon; 10 µM unless noted 32.5% and 24%

CCOc1ccc2cc(-c3nn(CC4CCNCC4)c4ncnc(N)c34)ccc2c1
inactive: T-47D breast; 10 µM unless noted 71% and 34.2% | BT-549 breast; 10 µM unless noted 86.1% and 36.2% | MDA-MB-435 melanoma; 10 µM unless noted 95.4% and 14.9% | SW-620 colon; 10 µM unless noted 91.6% and 37.3% | MCF7 breast; 10 µM unless noted 78.8% and 46.2% | HCT-116 colon; 10 µM unless noted 80.4% and 16.4% | HCC-2998 colon; 10 µM unless noted 110% and 49.1% | KM12 colon; 10 µM unless noted 14.5% and 11.9%

Nc1ccn(C2OC(CO)C(O)C2O)c(=O)n1 (configuration not stated)
inactive: T-47D breast; 10 µM unless noted 55.5% and 58.3% and 101%

CC(C)(C)c1cc(NC(=O)Cc2ccc(-c3cnc4cc(-c5cnn(CCN6CCOCC6)c5)ccc4n3)cc2)no1
inactive: T-47D breast; 10 µM 15.6% | T-47D breast; 30 µM 25.5% | MDA-MB-435 melanoma; 10 µM 19.1% | MDA-MB-435 melanoma; 30 µM 19.6% | SW-620 colon; 10 µM 15.5% | SW-620 colon; 30 µM 18.8% | MCF7 breast; 10 µM 35.4% | MCF7 breast; 30 µM 33.8% | HCT-116 colon; 10 µM 14.9% | HCT-116 colon; 30 µM 24.3%
active: KM12 colon; 10 µM 8.46% | KM12 colon; 30 µM 9.72%

Cc1c(Cl)cccc1NCN1C(=O)c2ccccc2C1=O
inactive: T-47D breast; 10 µM unless noted 94.4% | BT-549 breast; 10 µM unless noted 106% | MDA-MB-435 melanoma; 10 µM unless noted 104% | SW-620 colon; 10 µM unless noted 110% | MCF7 breast; 10 µM unless noted 97.6% | HCT-116 colon; 10 µM unless noted 116% | HCC-2998 colon; 10 µM unless noted 111% | KM12 colon; 10 µM unless noted 103%

CC1(c2ccc3ccccc3c2)CCC(=O)O1 (configuration not stated)
inactive: T-47D breast; 10 µM unless noted 103% | BT-549 breast; 10 µM unless noted 104% | MDA-MB-435 melanoma; 10 µM unless noted 106% | SW-620 colon; 10 µM unless noted 108% | MCF7 breast; 10 µM unless noted 106% | HCT-116 colon; 10 µM unless noted 111% | HCC-2998 colon; 10 µM unless noted 109% | KM12 colon; 10 µM unless noted 106%

O=C1C2=C(C(=O)c3ccccc31)C(O)(S(=O)(=O)O)C(O)(S(=O)(=O)O)C1N=CC=CC21 (configuration not stated)
39% (inactive) and -21.9% (active): T-47D breast; 10 µM unless noted
23.1% (inactive) and 8.66% (active): HCT-116 colon; 10 µM unless noted
inactive: BT-549 breast; 10 µM unless noted 39.6% and 24.6% | MDA-MB-435 melanoma; 10 µM unless noted 44.1% and 39% | SW-620 colon; 10 µM unless noted 32.5% and 21.5% | MCF7 breast; 10 µM unless noted 29.1% and 24.9% | HCC-2998 colon; 10 µM unless noted 44.6% and 28.3% | KM12 colon; 10 µM unless noted 41.6% and 32.6%

CCNC(=O)Nc1ccc(-c2nc3c(c(N4CCOC[C@@H]4C)n2)CCN(C2COC2)C3)cc1
32.9% (inactive) and 0.798% (active): MDA-MB-435 melanoma; 10 µM unless noted
active: T-47D breast; 10 µM unless noted -12.4% and -25.3%
28.9% (inactive) and -1.93% (active): BT-549 breast; 10 µM unless noted
inactive: SW-620 colon; 10 µM unless noted 62.2% and 14% | MCF7 breast; 10 µM unless noted 15.6% and 11.8% | HCT-116 colon; 10 µM unless noted 58.9% and 28.5% | HCC-2998 colon; 10 µM unless noted 50% | KM12 colon; 10 µM unless noted 47.5% and 17.1%

CC(=O)Nc1cc(S(=O)(=O)O)cc2cc(S(=O)(=O)O)c(N=Nc3ccccc3)c(O)c12
inactive: T-47D breast; 10 µM unless noted 109% and 85.9% | BT-549 breast; 10 µM unless noted 107% and 117% | MDA-MB-435 melanoma; 10 µM unless noted 108% and 112% | SW-620 colon; 10 µM unless noted 104% and 102% | MCF7 breast; 10 µM unless noted 102% and 91.9% | HCT-116 colon; 10 µM unless noted 93.2% and 123% | HCC-2998 colon; 10 µM unless noted 99.6% and 99.1% | KM12 colon; 10 µM unless noted 107% and 106%

O=C(CN1CCN(c2cc3c(cc2F)c(=O)c(C(=O)O)cn3C2CC2)CC1)Nc1ccc(Cl)cc1
inactive: T-47D breast; 10 µM unless noted 59.1% and 92.4% | BT-549 breast; 10 µM unless noted 55.8% | MDA-MB-435 melanoma; 10 µM unless noted 88.4% and 92.1% | SW-620 colon; 10 µM unless noted 101% and 110% | MCF7 breast; 10 µM unless noted 94.3% and 96.4% | HCT-116 colon; 10 µM unless noted 73.1% and 99.7% | HCC-2998 colon; 10 µM unless noted 85.8% and 103% | KM12 colon; 10 µM unless noted 82.9% and 93.9%

c1ccc2cc(C[n+]3ccn(Cc4ccc5ccccc5n4)c3)ccc2c1
active: MCF7 breast; 10 µM unless noted 9.04% | HCT-116 colon; 10 µM unless noted 2.66%
-5.71% (active) and 13.1% (inactive): T-47D breast; 10 µM unless noted
-7.63% (active) and 12.6% (inactive): KM12 colon; 10 µM unless noted
inactive: SW-620 colon; 10 µM unless noted 18.9% and 56.4% | HCC-2998 colon; 10 µM unless noted 11.1% and 30.9%
4.58% (active) and 19.6% (inactive): MDA-MB-435 melanoma; 10 µM unless noted
-15.9% (active) and 12.2% (inactive): BT-549 breast; 10 µM unless noted

N/C(=N\N=C\c1ccc2c(c1)OCO2)N/N=C\c1ccc2c(c1)OCO2
inactive: T-47D breast; 10 µM unless noted 112% and 107% | BT-549 breast; 10 µM unless noted 95.6% and 67.7% | MDA-MB-435 melanoma; 10 µM unless noted 81.2% and 65.5% | SW-620 colon; 10 µM unless noted 101% and 75.2% | MCF7 breast; 10 µM unless noted 94% and 56% | HCT-116 colon; 10 µM unless noted 97.6% and 48.8% | HCC-2998 colon; 10 µM unless noted 103% and 86.1% | KM12 colon; 10 µM unless noted 93.5% and 70.3%

From PubChem BioAssay (NCI)
